Among all 5,500 compounds or so, about 2,000 (36%) were called active. Inconclusive results (about 18%) are left out. Cut-off read from the data, not from the text of the source: active = normalized growth mostly below about 0.91 (no sharp cut-off); inconclusive = no clear call, values can overlap the other calls; inactive = mostly above about 0.92. Some of the results follow.
Assay: chemical genetic growth profiling, strain panel (AID 1159580);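 note: tested at 20 µM; growth read once vehicle control cultures reached saturation at 30 °C; 1 = growth at the plate median or of vehicle wells; lower values mean less growth of the strain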
Details: growth OD
[1] = S. cerevisiae deletion strains, locus YAL013W, strain DEP1, hits give low values
[2] = S. cerevisiae deletion strains, locus YBR229C, strain ROT2, hits give low values
[3] = S. cerevisiae deletion strains, locus YDL101C, strain DUN1, hits give low values
[4] = S. cerevisiae deletion strains, locus YDL134C, strain PPH21, hits give low values
[5] = S. cerevisiae deletion strains, locus YDR150W, strain NUM1, hits give low values
[6] = S. cerevisiae deletion strains, locus YEL061C, strain CIN8, hits give low values
[7] = S. cerevisiae deletion strains, locus YGR078C, strain PAC10, hits give low values
[8] = S. cerevisiae deletion strains, locus YHR030C, strain SLT2, hits give low values
[9] = S. cerevisiae deletion strains, locus YHR087W, strain rtc3, hits give low values
[10] = S. cerevisiae deletion strains, locus YJR043C, strain POL32, hits give low values
[11] = S. cerevisiae deletion strains, locus YJR075W, strain HOC1, hits give low values
[12] = S. cerevisiae deletion strains, locus YLR039C, strain RIC1, hits give low values
[13] = S. cerevisiae deletion strains, locus YLR058C, strain SHM2 (second series), hits give low values
[14] = S. cerevisiae deletion strains, locus YLR085C, strain ARP6, hits give low values
[15] = S. cerevisiae deletion strains, locus YLR262C, strain YPT6, hits give low values
[16] = S. cerevisiae deletion strains, locus YML094W, strain GIM5, hits give low values
[17] = S. cerevisiae deletion strains, locus YMR219W, strain ESC1, hits give low values
[18] = S. cerevisiae deletion strains, locus YMR263W, strain SAP30, hits give low values
[19] = S. cerevisiae deletion strains, locus YNL153C, strain GIM3, hits give low values
[20] = S. cerevisiae deletion strains, locus YNL298W, strain CLA4 (second series), hits give low values
[21] = S. cerevisiae deletion strains, locus YNL322C, strain KRE1, hits give low values
[22] = S. cerevisiae deletion strains, locus YNR030W, strain Alg12, hits give low values
[23] = S. cerevisiae deletion strains, locus YPL055C, strain LGE1, hits give low values
[24] = S. cerevisiae deletion strains, locus YPL241C, strain CIN2, hits give low values
[25] = S. cerevisiae deletion strains, locus YPR135W, strain CTF4, hits give low values

Measured: normalized growth

N#Cc1sccc1Br
inactive: [1] 0.995 | [2] 0.982 | S. cerevisiae deletion strains, locus YCL061C, strain MRC1, hits give low values 1.02 | [3] 0.967 | [4] 0.993 | [5] 1.06 | [6] 1 | [7] 0.999 | [8] 0.961 | [9] 0.986 | [10] 1.01 | [11] 1.03 | [12] 1 | [13] 0.991 | [14] 1.1 | [15] 1 | [16] 0.982 | [17] 0.991 | [18] 1.04 | [19] 1.02 | [20] 1.04 | [21] 0.997 | [22] 1 | [23] 1.02 | [25] 1.04 | S. cerevisiae strains, strain wild type, hits give low values 0.99
active: [24] 1.32 [resistant]

O=C(Nc1cccnc1)c1cccc(Cl)c1Cl
inactive: [1] 0.977 | [2] 0.993 | [3] 0.98 | [4] 0.988 | [5] 0.957 | [6] 0.971 | [7] 0.983 | [8] 0.935 | [9] 0.99 | S. cerevisiae deletion strains, locus YJL187C, strain SWE1, hits give low values 1.01 | [10] 0.993 | [11] 0.991 | S. cerevisiae deletion strains, locus YKL190W, strain CNB1, hits give low values 0.989 | [12] 1.02 | [13] 1 | [14] 0.955 | [15] 1.01 | [16] 0.946 | [17] 0.992 | [18] 1.01 | S. cerevisiae deletion strains, locus YMR307W, strain GAS1, hits give low values 1.01 | S. cerevisiae deletion strains, locus YNL128W, strain TEP1, hits give low values 0.976 | [19] 0.994 | [20] 0.946 | [21] 0.982 | [22] 0.975 | S. cerevisiae deletion strains, locus YOL006C, strain TOP1, hits give low values 0.943 | [23] 1.02 | [24] 0.985 | [25] 0.856

O=C(Nc1cccnc1)c1cc2c(s1)-c1ccccc1CC2
inactive: S. cerevisiae deletion strains, locus YAR019C, strain CDC15, hits give low values 0.925 | S. cerevisiae deletion strains, locus YBL105C, strain PKC1, hits give low values 0.93 | S. cerevisiae deletion strains, locus YBR135W, strain CKS1, hits give low values 0.919 | S. cerevisiae deletion strains, locus YBR136W, strain MEC1, hits give low values 0.926 | S. cerevisiae deletion strains, locus YBR160W, strain CDC28, hits give low values 0.93 | S. cerevisiae deletion strains, locus YDL017W, strain CDC7, hits give low values 0.937 | S. cerevisiae deletion strains, locus YDL028C, strain MPS1, hits give low values 0.921 | [3] 0.932 | S. cerevisiae deletion strains, locus YDL108W, strain KIN28, hits give low values 0.924 | S. cerevisiae deletion strains, locus YDL132W, strain cdc53, hits give low values 0.903 | S. cerevisiae deletion strains, locus YDL214C, strain PRR2, hits give low values 0.745 | S. cerevisiae deletion strains, locus YDR052C, strain DBF4, hits give low values 0.919 | S. cerevisiae deletion strains, locus YDR054C, strain cdc34, hits give low values 0.9 | S. cerevisiae deletion strains, locus YDR226W, strain ADK1, hits give low values 0.911 | S. cerevisiae deletion strains, locus YFL009W, strain cdc4, hits give low values 0.915 | S. cerevisiae deletion strains, locus YFL029C, strain CAK1, hits give low values 0.912 | S. cerevisiae deletion strains, locus YFR003C, strain YPI1, hits give low values 0.928 | S. cerevisiae deletion strains, locus YFR019W, strain FAB1, hits give low values 0.91 | S. cerevisiae deletion strains, locus YFR028C, strain CDC14, hits give low values 0.918 | S. cerevisiae deletion strains, locus YGR092W, strain DBF2, hits give low values 0.524 | S. cerevisiae deletion strains, locus YHR205W, strain SCH9, hits give low values 0.755 | S. cerevisiae deletion strains, locus YIL147C, strain SLN1, hits give low values 0.919 | S. cerevisiae deletion strains, locus YJL128C, strain PBS2, hits give low values 0.946 | S. cerevisiae deletion strains, locus YJL157C, strain FAR1, hits give low values 0.73 | S. cerevisiae deletion strains, locus YJR016C, strain ILV3, hits give low values 0.92 | S. cerevisiae deletion strains, locus YJR066W, strain TOR1 (second series), hits give low values 0.694 | S. cerevisiae deletion strains, locus YJR066W, strain TOR1, hits give low values 0.532 | S. cerevisiae deletion strains, locus YKL048C, strain ELM1, hits give low values 0.823 | S. cerevisiae deletion strains, locus YKL067W, strain YNK1, hits give low values 0.736 | S. cerevisiae deletion strains, locus YKL101W, strain HSL1, hits give low values 0.811 | S. cerevisiae deletion strains, locus YKL193C, strain SDS22, hits give low values 0.918 | S. cerevisiae deletion strains, locus YLR133W, strain CKI1, hits give low values 0.808 | S. cerevisiae deletion strains, locus YLR403W, strain SFP1, hits give low values 0.663 | S. cerevisiae deletion strains, locus YMR001C, strain CDC5, hits give low values 0.918 | S. cerevisiae deletion strains, locus YMR205C, strain PFK2 (second series), hits give low values 0.767 | S. cerevisiae deletion strains, locus YMR277W, strain FCP1, hits give low values 0.918 | S. cerevisiae deletion strains, locus YNL006W, strain LST8, hits give low values 0.93 | S. cerevisiae deletion strains, locus YNL020C, strain ARK1, hits give low values 0.802 | S. cerevisiae deletion strains, locus YNL161W, strain CBK1, hits give low values 0.924 | S. cerevisiae deletion strains, locus YNL207W, strain RIO2, hits give low values 0.903 | S. cerevisiae deletion strains, locus YNL222W, strain SSU72, hits give low values 0.917 | S. cerevisiae deletion strains, locus YNL307C, strain MCK1 (second series), hits give low values 0.757 | S. cerevisiae deletion strains, locus YOL078W, strain AVO1, hits give low values 0.918 | S. cerevisiae deletion strains, locus YOL136C, strain PFK27, hits give low values 0.725 | S. cerevisiae deletion strains, locus YOR061W, strain CKA2, hits give low values 0.806 | S. cerevisiae deletion strains, locus YOR329C, strain SCD5, hits give low values 0.924 | S. cerevisiae deletion strains, locus YPL209C, strain IPL1, hits give low values 0.932 | S. cerevisiae deletion strains, locus YPR025C, strain CCL1, hits give low values 0.922 | S. cerevisiae deletion strains, locus YPR106W, strain ISR1, hits give low values 0.926 | S. cerevisiae deletion strains, locus YPR111W, strain DBF20, hits give low values 0.915 | S. cerevisiae deletion strains, strain NNK1, hits give low values 0.912 | S. cerevisiae deletion strains, strain TSCII, hits give low values 0.915
active: S. cerevisiae deletion strains, locus YDR477W, strain SNF1, hits give low values 0.666 | S. cerevisiae deletion strains, locus YER123W, strain YCK3, hits give low values 0.592 | S. cerevisiae deletion strains, locus YER133W, strain GLC7, hits give low values 0.548 | S. cerevisiae deletion strains, locus YGR040W, strain KSS1, hits give low values 0.614 | S. cerevisiae deletion strains, locus YGR052W, strain FMP48, hits give low values 0.602 | [8] 0.477 | S. cerevisiae deletion strains, locus YHR079C, strain IRE1, hits give low values 0.495 | S. cerevisiae deletion strains, locus YHR082C, strain KSP1, hits give low values 0.583 | S. cerevisiae deletion strains, locus YJL095W, strain BCK1, hits give low values 0.482 | S. cerevisiae deletion strains, locus YKL203C, strain TOR2, hits give low values 0.59 | S. cerevisiae deletion strains, locus YLR113W, strain HOG1, hits give low values 0.394 | S. cerevisiae deletion strains, locus YML070W, strain DAK1, hits give low values 0.679 | S. cerevisiae deletion strains, locus YNL183C, strain NPR1, hits give low values 0.455 | S. cerevisiae deletion strains, locus YOR119C, strain RIO1, hits give low values 0.636 | S. cerevisiae deletion strains, locus YOR231W, strain MKK1, hits give low values 0.515 | S. cerevisiae deletion strains, locus YPL031C, strain PHO85, hits give low values 0.574 | S. cerevisiae deletion strains, locus YPL153C, strain RAD53, hits give low values 0.529 | S. cerevisiae deletion strains, locus YPL204W, strain HRR25, hits give low values 0.522 | S. cerevisiae deletion strains, locus YPL256C, strain CLN2, hits give low values 0.476

Source: PubChem BioAssay AID1159580 (chemical genetic matrix, 2015)
